Laboratory results: PubChem BioAssay (NCI)
Compounds without any hit were thinned out: in the full panel of roughly 83,000, 20% have a hit.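 Results are percent growth after 48 hours of single-concentration exposure. 100 means growth as in untreated cells, lower positive values show inhibition; negative values down to -100 show cell death.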 Activity calls are given as the source filed them. Rule for the calls: active = growth percent below 10; inactive = the rest.

Experiments:
Assay in all cases: NCI-60 one-dose screen, 48 h (100 = growth as untreated, 0 = no growth, -100 = all killed)
Conditions in all cases: 10 µM unless noted
NCI-H23 lung = system: NCI-H23 lung
NCI-H226 lung = system: NCI-H226 lung
NCI-H322M lung = system: NCI-H322M lung
HOP-62 NSCLC = system: HOP-62 NSCLC
NCI-H460 lung = system: NCI-H460 lung
HOP-92 NSCLC = system: HOP-92 NSCLC
NCI-H522 lung = system: NCI-H522 lung
A549/ATCC NSCLC = system: A549/ATCC NSCLC
786-0 renal = system: 786-0 renal
COLO 205 colon = system: COLO 205 colon
DU-145 prostate = system: DU-145 prostate
K-562 leukemia = system: K-562 leukemia
MALME-3M melanoma = system: MALME-3M melanoma
MDA-MB-231 breast = system: MDA-MB-231 breast
SF-268 CNS = system: SF-268 CNS
SF-295 CNS = system: SF-295 CNS
SF-539 CNS = system: SF-539 CNS
UACC-257 melanoma = system: UACC-257 melanoma
M14 melanoma = system: M14 melanoma

Measured: growth

O=C1Nc2c(ccc(Cl)c2Cl)/C1=C/c1ccc([N+](=O)[O-])cc1
inactive: NCI-H23 lung 91.3% | NCI-H226 lung 159% | NCI-H322M lung 84.9% | HOP-62 NSCLC 90.6% | NCI-H460 lung 107% | HOP-92 NSCLC 95.5% | NCI-H522 lung 88.7% | A549/ATCC NSCLC 29.2% | 786-0 renal 59.7% | COLO 205 colon 114% | DU-145 prostate 108% | K-562 leukemia 89.5% | MALME-3M melanoma 84.4% | MDA-MB-231 breast 94.2% | SF-268 CNS 93.3% | SF-295 CNS 76.7% | SF-539 CNS 95.4% | UACC-257 melanoma 72% | M14 melanoma 104%

Cc1ccc(C2CC(c3cccc(Nc4ccncc4)c3)=NN2c2ccccc2)cc1 (configuration not stated)
active: NCI-H23 lung -69.3% | NCI-H322M lung -87.4% | HOP-62 NSCLC -67% | NCI-H460 lung -77.8% | HOP-92 NSCLC -90.7% | NCI-H522 lung -65.1% | A549/ATCC NSCLC -60.2% | COLO 205 colon -69% | DU-145 prostate -72.2% | K-562 leukemia -15.6% | MALME-3M melanoma -92.8% | MDA-MB-231 breast -87.9% | SF-268 CNS -73.1% | SF-295 CNS -91.3% | SF-539 CNS -96.9% | UACC-257 melanoma -55.7% | M14 melanoma -49.8%
inactive: NCI-H226 lung 28.9% | 786-0 renal 22.1%

C[C@]12C[C@H]1CC[C@]1(C)[C@@H]2CC[C@@]23C[C@H](CC[C@H]21)[C@@](O)(CO)C3
active: 786-0 renal -80.1% | M14 melanoma -47.9%
inactive: NCI-H23 lung 98.5% | NCI-H226 lung 96.8% | NCI-H322M lung 94.2% | HOP-62 NSCLC 109% | NCI-H460 lung 94.3% | HOP-92 NSCLC 92.9% | NCI-H522 lung 87% | A549/ATCC NSCLC 99.6% | COLO 205 colon 109% | DU-145 prostate 104% | K-562 leukemia 66.7% | MALME-3M melanoma 98.7% | MDA-MB-231 breast 93.1% | SF-268 CNS 103% | SF-295 CNS 113% | SF-539 CNS 93% | UACC-257 melanoma 100%

CCN1C(=O)N(CC)C2C1NN=c1s/c(=C3\C(=O)Nc4ccccc43)c(=O)n12 (configuration not stated)
active: HOP-62 NSCLC 5.9% | NCI-H460 lung 9.09% | HOP-92 NSCLC -4.18% | NCI-H522 lung 2.21% | COLO 205 colon -25.1% | K-562 leukemia 2.13% | SF-295 CNS 8.72% | SF-539 CNS -34.1%
inactive: NCI-H23 lung 37.3% | NCI-H226 lung 93.2% | NCI-H322M lung 43.5% | A549/ATCC NSCLC 28.8% | 786-0 renal 27.7% | DU-145 prostate 14.9% | MALME-3M melanoma 19% | MDA-MB-231 breast 25% | SF-268 CNS 67.1% | UACC-257 melanoma 80.4% | M14 melanoma 20.1%

COc1ccc(-c2nc(SC)nc(N3CCOCC3)c2C#N)cc1
inactive: NCI-H23 lung 98.6% | NCI-H226 lung 95.4% | NCI-H322M lung 102% | HOP-62 NSCLC 88.5% | NCI-H460 lung 109% | HOP-92 NSCLC 71.2% | NCI-H522 lung 84% | A549/ATCC NSCLC 95.2% | 786-0 renal 76.8% | COLO 205 colon 99% | DU-145 prostate 106% | K-562 leukemia 97.5% | MALME-3M melanoma 102% | MDA-MB-231 breast 92.2% | SF-268 CNS 92.4% | SF-295 CNS 98.8% | SF-539 CNS 86.5% | UACC-257 melanoma 112% | M14 melanoma 111%

COc1ccc(Cc2nc3cc(OC)c(OC)cc3c(=O)[nH]2)cc1
inactive: NCI-H23 lung 59.6% | NCI-H226 lung 98% | NCI-H322M lung 167% | HOP-62 NSCLC 140% | NCI-H460 lung 89.4% | HOP-92 NSCLC 108% | NCI-H522 lung 52.1% | 786-0 renal 86.9% | COLO 205 colon 68.5% | DU-145 prostate 39.5% | K-562 leukemia 115% | MALME-3M melanoma 273% | MDA-MB-231 breast 73.3% | SF-268 CNS 30.5% | SF-295 CNS 65.3% | SF-539 CNS 100% | M14 melanoma 48.8%
active: A549/ATCC NSCLC -5.67% | UACC-257 melanoma 4.95%

COc1cc(/C=C/C(=O)c2c(C)oc3nc[nH]c(=O)c23)ccc1O
inactive: NCI-H23 lung 98.7% | NCI-H226 lung 102% | NCI-H322M lung 98.3% | HOP-62 NSCLC 93.9% | NCI-H460 lung 103% | HOP-92 NSCLC 116% | NCI-H522 lung 101% | A549/ATCC NSCLC 101% | 786-0 renal 102% | COLO 205 colon 102% | DU-145 prostate 116% | K-562 leukemia 111% | MALME-3M melanoma 103% | MDA-MB-231 breast 106% | SF-268 CNS 99.6% | SF-295 CNS 99.3% | SF-539 CNS 97.5% | UACC-257 melanoma 96.6% | M14 melanoma 99.6%

Clc1cc(Cl)cc(N2N=C(c3cccc(Nc4ccncc4)c3)CC2c2ccccc2)c1 (configuration not stated)
active: NCI-H460 lung -76.1% | COLO 205 colon -49.7% | K-562 leukemia 0.584% | SF-295 CNS 9.59%
inactive: NCI-H23 lung 82.8% | NCI-H226 lung 93.1% | NCI-H322M lung 78% | HOP-62 NSCLC 43.6% | HOP-92 NSCLC 55.7% | NCI-H522 lung 65.2% | A549/ATCC NSCLC 45.5% | 786-0 renal 86.3% | DU-145 prostate 35.7% | MALME-3M melanoma 32.7% | MDA-MB-231 breast 58.1% | SF-268 CNS 84.3% | SF-539 CNS 80.9% | UACC-257 melanoma 84.7% | M14 melanoma 64.1%
